{"source": "PubChem BioAssay AID588726", "about": "(The Scripps Research Institute Molecular Screening Center, 2011)", "note": "The whole screen tested about 360,000 compounds, of which about 8,200 (2.3%) were called active. This excerpt belongs to a sample that is enriched for actives. Unmarked numbers belong to inactive results. No stated cut-off is given here; in the data, active means inhibition above about 27%; inactive means the rest.", "data": [{"target": "Fructose-bisphosphate aldolase (Mycobacterium tuberculosis (strain ATCC 25618 / H37Rv)) (UniProt P9WQA3)", "sequence (P9WQA3 whole entry, looked up)": "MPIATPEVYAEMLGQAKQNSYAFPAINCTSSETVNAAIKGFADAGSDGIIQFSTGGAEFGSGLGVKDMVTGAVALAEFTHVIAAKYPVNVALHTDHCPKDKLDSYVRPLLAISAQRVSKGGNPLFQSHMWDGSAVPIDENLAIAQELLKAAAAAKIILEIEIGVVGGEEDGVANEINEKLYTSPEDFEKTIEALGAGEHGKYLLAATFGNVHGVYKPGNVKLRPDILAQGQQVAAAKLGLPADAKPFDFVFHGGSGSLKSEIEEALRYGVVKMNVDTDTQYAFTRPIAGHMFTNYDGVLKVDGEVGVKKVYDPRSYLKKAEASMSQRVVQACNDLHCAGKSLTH", "assay": "Mtb FBA enzyme inhibitors, primary screen, biochemical, fluorescence, strain H37Rv (AID 588726);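 further: 0% = vehicle and 100% = reference inhibitor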", "conditions": "purified M. tuberculosis FBA, fluorescence read-out, at 1 µM, active compounds read high", "values": [{"compound": "CCNC(=O)COC(=O)CCNC(=O)c1cccc(C)c1", "inhibition": "-2.08%"}, {"compound": "CC(C)(C)NS(=O)(=O)NC(=O)C1=C(N2CCCC2)COC1=O", "inhibition": "-4.63%"}, {"compound": "COc1cccc(CNC(=O)C(=O)NCCC2CCCCN2S(=O)(=O)c2ccc(C)cc2)c1", "note": "(configuration not stated)", "inhibition": "1.18%"}, {"compound": "COc1cc(NC(=O)CSC(=S)N2CCCC2)c(OC)cc1Cl", "inhibition": "9.36%"}, {"compound": "C=Cn1c(C(=O)O)ccc1-c1ccc(OC)cc1", "inhibition": "1.98%"}, {"compound": "Cc1nc2nc(C)c(NS(=O)(=O)c3ccc(C(C)(C)C)cc3)c(=O)n2[nH]1", "inhibition": "1.79%"}, {"compound": "CCCC(C(=O)NCc1ccco1)N(C(=O)CNS(=O)(=O)c1ccccc1)C1CCCC1", "note": "(configuration not stated)", "inhibition": "0.18%"}, {"compound": "Cc1ccc(Nc2ccccc2N)cc1", "inhibition": "8.06%"}, {"compound": "Cc1cccc(C2c3c(n(C)c(=O)n(C)c3=O)N=C3c4ccccc4C(=O)C32)c1", "note": "(configuration not stated)", "inhibition": "-1.16%"}, {"compound": "C[C@H]1CN([C@@H](C)CO)C(=O)CCCn2cc(nn2)CO[C@@H]1CN(C)C(=O)Nc1ccccc1", "inhibition": "0.08%"}, {"compound": "CC(C)(C)NC(=O)COc1ccc(CNc2ccc3[nH]c(=O)[nH]c3c2)cc1", "inhibition": "64.6% (active)"}, {"compound": "O=C(NCCCN1CCCC1=O)C(=O)NCC1OCCN1S(=O)(=O)c1ccc(Br)cc1", "note": "(configuration not stated)", "inhibition": "6.34%"}, {"compound": "CCOC(=O)Cc1csc(SCc2cc(=O)oc3cc(O)ccc23)n1", "inhibition": "2.87%"}, {"compound": "Cc1ccc(-c2ccnc3nc(Sc4ncc(C(F)(F)F)cc4Cl)nn23)cc1", "inhibition": "25.2%"}, {"compound": "CCOC(=O)c1c(S(=O)(=O)Nc2ccc(CN3CCC(C)CC3)cc2)c(C)n(C)c1C", "inhibition": "1.42%"}, {"compound": "Cc1ccc(S(=O)(=O)N(C)CC(=O)OCC(=O)N2CC(=O)Nc3ccccc32)cc1", "inhibition": "0.54%"}, {"compound": "CN(CCOc1ccccc1)Cc1nc2cc(Cl)ccc2c(=O)[nH]1", "inhibition": "7.42%"}, {"compound": "CCN1CCN(C(=O)CN(C)S(=O)(=O)c2ccc(OC)cc2)CC1", "inhibition": "-1.71%"}, {"compound": "CC(C)(C)NS(=O)(=O)c1ccc(NC(=O)C2CCCO2)cc1", "note": "(configuration not stated)", "inhibition": "0.12%"}, {"compound": "O=C(O)c1cccc(S(=O)(=O)N2CC=C(c3ccccc3)CC2)c1", "inhibition": "0.87%"}, {"compound": "O=C(CNC(=O)OCc1ccccc1)NC1CCCCNC1=O", "note": "(configuration not stated)", "inhibition": "0.55%"}, {"compound": "O=c1c(-c2ccccc2)coc2cc(O)ccc12", "inhibition": "32.2% (active)"}, {"compound": "Cc1noc(C)c1C(=O)OCC(=O)N1CCN(S(=O)(=O)c2ccc3ccccc3c2)CC1", "inhibition": "3.46%"}, {"compound": "CCOc1cc(-c2noc(CCC(=O)N3CCOCC3)n2)ccc1OC", "inhibition": "1.37%"}, {"compound": "Cc1oc2c(C)c3oc(=O)c(CC(=O)N[C@@H](CC(C)C)C(=O)N[C@@H](Cc4ccccc4)C(=O)O)c(C)c3cc2c1C", "inhibition": "14.5%"}, {"compound": "COc1cccc2cc(S(=O)(=O)c3ccc(C)cc3)/c(=N/NS(=O)(=O)c3ccc(C)cc3)oc12", "inhibition": "-1.11%"}, {"compound": "CC/C(=N\\NC(=O)c1c(C)nc2ccccn12)c1ccc(Cl)cc1", "inhibition": "1.77%"}, {"compound": "Cc1occc(=O)c1OCc1c(Cl)cccc1Cl", "inhibition": "2.61%"}, {"compound": "CCN(CCn1cccn1)C(=O)CC1C(=O)NCCN1Cc1cccc(OC)c1OC", "note": "(configuration not stated)", "inhibition": "0.01%"}, {"compound": "O=C(c1ccc(Cl)cc1)N1N=C(c2ccccn2)CC1(O)C(F)(F)F", "note": "(configuration not stated)", "inhibition": "4.39%"}, {"compound": "C[C@@H]1CN([C@@H](C)CO)C(=O)CCCn2nncc2CO[C@@H]1CN(C)S(=O)(=O)c1ccc(-c2ccccc2)cc1", "inhibition": "-2.99%"}, {"compound": "O=C(NCCCN1CCCC1=O)c1ccc(S(=O)(=O)Nc2ccccc2)cc1", "inhibition": "-1.21%"}, {"compound": "CC12CCC(C(=O)N3CCN(c4ncccn4)CC3)(c3nc4ccccc4nc31)C2(C)C", "note": "(configuration not stated)", "inhibition": "30% (active)"}, {"compound": "Oc1ccc(C2Nc3cccc4cccc(c34)N2)cc1", "inhibition": "-2.34%"}, {"compound": "Cc1ccccc1CSc1nnc(Cn2c(=O)sc3ccccc32)n1C", "inhibition": "3.39%"}, {"compound": "O=C1NC2(CCCCC2)N=C1c1ccccc1", "inhibition": "1.74%"}, {"compound": "Cc1ccc(C2CCN(C(=S)Nc3cccc(Cl)c3)C2)cc1", "note": "(configuration not stated)", "inhibition": "-1.23%"}, {"compound": "O=C1N[C@@H](Cc2ccccc2)C(=O)N2[C@@H]3N(S(=O)(=O)c4ccc(F)cc4)c4ccccc4[C@]3(Br)C[C@@H]12", "inhibition": "-1.67%"}, {"compound": "CCc1cccc(C)c1NC(=O)COC(=O)Cc1ccsc1", "inhibition": "4.93%"}, {"compound": "CCCc1cc(=O)oc2c(C)c(OC(C)C(=O)NCC(O)c3ccccc3)ccc12", "note": "(configuration not stated)", "inhibition": "18.1%"}, {"compound": "CC1(C)CC(=O)C=C(c2ccc(COC(=O)c3cc(F)cc(F)c3)cc2)C1=O", "inhibition": "-0.96%"}, {"compound": "COc1ccc2c(c1)N(C)/C(=C1/SC(=S)N(NC(C)=O)C1=O)S2", "inhibition": "-4.56%"}, {"compound": "O=C(NC1CCCC1)C1CC(=O)N(c2ccc(F)cc2)C1", "note": "(configuration not stated)", "inhibition": "-3.06%"}, {"compound": "COCc1cc(=O)n2[nH]c(C)c(-c3ccccc3)c2n1", "inhibition": "102% (active)"}, {"compound": "COc1ccc(CCNC(=O)COc2cc(C)cc3oc(=O)c(C)c(C)c23)cc1OC", "inhibition": "2.14%"}, {"compound": "CN(Cc1ccccc1)C(=O)CCNC(=O)Cn1cnc2ccccc2c1=O", "inhibition": "5.26%"}, {"compound": "CC1=NN(C(=O)c2ccc(Br)cc2)C(O)(c2ccccc2)C1", "note": "(configuration not stated)", "inhibition": "-1.19%"}, {"compound": "Cc1ccccc1N1CC(c2nc3ccccc3[nH]2)CC1=O", "note": "(configuration not stated)", "inhibition": "0.05%"}, {"compound": "O=C(O)/C=C/c1cn(-c2ccccc2)nc1-c1cccs1", "inhibition": "57.3% (active)"}, {"compound": "COc1ccc(C(=O)C2CCCN(C(=O)c3cnsn3)C2)c(C)c1", "note": "(configuration not stated)", "inhibition": "2.56%"}, {"compound": "COc1ccc(C2=Nc3cc(C)ccc3OC2)cc1", "inhibition": "17.7%"}, {"compound": "O=C1CC2(CCN(C(=O)COc3ccc(F)cc3)CC2)Oc2ccccc21", "inhibition": "6.06%"}, {"compound": "C=CCn1c(SCc2nnc(-c3ccccc3)o2)nnc1C(O)c1ccccc1", "note": "(configuration not stated)", "inhibition": "1.46%"}, {"compound": "C=CCn1c(N)c(C(=O)OCC(C)C)c2nc3ccccc3nc21", "inhibition": "88.6% (active)"}, {"compound": "COc1ccc(C)cc1NC(=O)c1cc(-c2ccccc2)nc2c1cnn2C(C)C", "inhibition": "1.87%"}, {"compound": "CCOC(=O)CSc1nc(N2CCOCC2)c2c(c1C#N)CC(C(C)C)OC2", "note": "(configuration not stated)", "inhibition": "0.67%"}, {"compound": "C=CCNC(=O)C1CC2c3ccccc3C1c1ccccc12", "note": "(configuration not stated)", "inhibition": "-1.94%"}, {"compound": "COc1ccc(C2CC(c3cccs3)=NN2C(=O)CSc2nnc(N)s2)cc1OC", "note": "(configuration not stated)", "inhibition": "3.05%"}, {"compound": "COc1cc(/C=C/C2=CC(C)(C)NC(=S)N2)cc(OC)c1OC", "inhibition": "-5.13%"}, {"compound": "Cc1ccccc1NC(=O)NC1(C(=O)N2CCCC2)CCCCC1", "inhibition": "-0.74%"}, {"compound": "COc1ccc(-c2ccc3c(c2)[C@@H]2C[C@H](N(C)S(=O)(=O)c4ccccc4)[C@H]([C@H](C)O)C(=O)N2CC3)cc1", "inhibition": "4.15%"}, {"compound": "COC[C@@H]1NS(=O)(=O)c2ccc(Br)cc2O[C@H]1c1ccccc1", "inhibition": "-2.58%"}, {"compound": "O=C(CN1C(=O)NC2(CCCCC2)C1=O)NCCC1=CCCCC1", "inhibition": "1.11%"}, {"compound": "O=C(NCc1ccco1)c1cccc(-c2ccc3nncn3c2)c1", "inhibition": "-0.68%"}, {"compound": "O=S(=O)(NCCSc1ccccn1)c1ccc(Cl)cc1", "inhibition": "-1.18%"}, {"compound": "Cc1cc(C(=O)OCC(=O)Nc2nccs2)c2ccccc2n1", "inhibition": "-2.68%"}, {"compound": "CCc1nccn1CCC(=O)N1CCCC(N2CCN(c3ccccc3F)CC2)C1", "note": "(configuration not stated)", "inhibition": "-1.12%"}, {"compound": "CCCCC(NS(=O)(=O)c1ccc(C)cc1)C(=O)Oc1ccc2c3c(c(=O)oc2c1)CCC3", "note": "(configuration not stated)", "inhibition": "61.7% (active)"}, {"compound": "O=c1[nH]c(-c2ccccc2)c(-c2ccccc2)[nH]1", "inhibition": "133% (active)"}, {"compound": "N#CC1=C(N)Oc2[nH]c(=S)[nH]c(=O)c2C12C(=O)Nc1ccccc12", "note": "(configuration not stated)", "inhibition": "126% (active)"}, {"compound": "CC(C)(C)c1cc2cccnc2n1Cc1cccc(F)c1", "inhibition": "3.01%"}, {"compound": "CCOC(=O)NN1C(=O)c2ccccc2NC1c1cccc(O)c1", "note": "(configuration not stated)", "inhibition": "31.7% (active)"}, {"compound": "COc1ccc(-n2c(C)cc(C(=O)CN3C(=O)NC4(CCc5ccccc54)C3=O)c2C)cc1", "note": "(configuration not stated)", "inhibition": "1%"}, {"compound": "Brc1cnc(N2CCCC2)nc1N1CCCCC1", "inhibition": "4.23%"}, {"compound": "N#Cc1c(N2CCCCC2)nc(N)c2c(N)nc(SCC(=O)O)cc12", "inhibition": "29.2% (active)"}, {"compound": "N#Cc1c(N)n(CCOC(=O)c2ccc(Cl)cc2)c2nc3ccccc3nc12", "inhibition": "69.1% (active)"}, {"compound": "Cc1c(CC(=O)NCC(=O)NCC(=O)O)c(=O)oc2cc3oc4c(c3cc12)CCCC4", "inhibition": "16.6%"}, {"compound": "O=C(O)CSc1ccc(S(=O)(=O)N2CCCC2)cn1", "inhibition": "-0.83%"}, {"compound": "O=C(Nc1cccc(F)c1)c1coc(=O)c(Br)c1", "inhibition": "171% (active)"}, {"compound": "CC(=O)Nc1ccc(S(=O)(=O)NCC(=O)OCc2cc(=O)oc3ccc4ccccc4c23)cc1", "inhibition": "124% (active)"}, {"compound": "Nn1c(Cc2cccc3ccccc23)nnc1SCC(=O)N1CC(=O)Nc2ccccc21", "inhibition": "1.67%"}, {"compound": "CC1CCN(C(=O)Cn2nnnc2CN2CCOCC2)CC1", "inhibition": "-0.01%"}, {"compound": "Cn1c(=O)c2c(SCC(=O)NCC3CCCO3)nc(CC(C)(C)C)nc2n(C)c1=O", "note": "(configuration not stated)", "inhibition": "-0.73%"}, {"compound": "CCOc1ccc(NC(=O)COc2ccc(C(=O)NC3CCCc4ccccc43)cc2OC)cc1", "note": "(configuration not stated)", "inhibition": "3.93%"}, {"compound": "CC(C)Cn1c(N)c(C(=O)NCc2cccs2)c2nc3ccccc3nc21", "inhibition": "48.5% (active)"}, {"compound": "COc1ccc2cc(CCl)c(Cl)nc2c1", "inhibition": "0.58%"}, {"compound": "Cc1ccc(OCC(=O)Nc2ccc3oc(=O)ccc3c2)cc1C", "inhibition": "1.09%"}, {"compound": "CCOC(=O)C=Cc1ccc(C(=O)OCC)[nH]1", "inhibition": "-4.99%"}, {"compound": "CC(C)c1cc(C(=O)N(C)C2CCCN(Cc3ccccc3F)C2)n(C)n1", "note": "(configuration not stated)", "inhibition": "2.62%"}, {"compound": "CC(C)[C@@H](C(=O)O)N(Cc1cccc(CN([C@H](C(=O)O)C(C)C)S(C)(=O)=O)c1)S(C)(=O)=O", "inhibition": "5.75%"}, {"compound": "Cc1cc(C)c2c(Cn3ccnc3)cc(=O)oc2c1", "inhibition": "0%"}, {"compound": "O=C1C2N=NN(CC(=O)N3N=C(c4cccc5ccccc45)CC3c3ccccc3)C2C(=O)N1c1ccccc1", "note": "(configuration not stated)", "inhibition": "11.2%"}]}]}
